Reference: PubChem BioAssay (NCI)
About 79,000 compounds went through this panel and 15% of them were active in at least one assay; those are over-represented in the sample as a whole. Rule as the data show it: active = growth inhibition above about 70%; inactive = the rest.

Assays:
[1] = NCI Yeast Anticancer Drug Screen. Data for the rad50 strain (AID 155);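 also: 0% = growth of vehicle-only cultures of the same strain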; details: S. cerevisiae rad50 strain growth inhibition; at 50.0 µM; hits give high values
Procedure, shortened: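 Inhibition values express reduced yeast growth in compound-treated cultures relative to vehicle-treated controls.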

[2] = NCI Yeast Anticancer Drug Screen. Data for the mec2-1 strain (AID 157); details: S. cerevisiae mec2-1 strain, at 50.0 µM, hits give high values
Procedure, shortened: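 Cells of the genetically defined mec2-1 yeast strain are incubated with test compound. Inhibition of growth is calculated against vehicle-treated controls.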

[3] = NCI Yeast Anticancer Drug Screen. Data for the sgs1 mgt1 strain (AID 161);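 also: 0% = growth of cultures given vehicle only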; details: S. cerevisiae sgs1 mgt1 strain, at 50.0 µM, hits give high values
Procedure, shortened: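 Genetically altered yeast, compound exposure, growth inhibition relative to vehicle.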

[4] = NCI Yeast Anticancer Drug Screen. Data for the cln2 rad14 strain (AID 165);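 also: 0% = growth equal to vehicle treated cultures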; details: S. cerevisiae cln2 rad14 strain, at 50.0 µM, hits give high values
Procedure, shortened: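 The screen exposed genetically defined yeast (cln2 rad14) to test compounds and scored growth inhibition relative to vehicle-treated controls.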

[5] = NCI Yeast Anticancer Drug Screen. Data for the bub3 strain (AID 167); details: S. cerevisiae bub3 mutant strain, at 50.0 µM, hits give high values
Procedure, shortened: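 Steps: expose the mutant yeast strain to compound; grow alongside vehicle-treated cultures; measure growth; express inhibition against the vehicle cultures.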

[6] = NCI Yeast Anticancer Drug Screen. Data for the mlh1 rad18 strain (AID 175); details: S. cerevisiae mlh1 rad18 strain growth inhibition; at 50.0 µM; hits give high values
Procedure, shortened: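 Compound-treated yeast growth, normalised to vehicle controls. Strain bears defined DNA repair mutations.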

Measured: growth inhibition

O=C(O)c1cnc2cc3c(cc2c1Nc1cccc(Cl)c1)OCO3
inactive: [1] -2.25% | [2] -4.05% | [3] 4.45% | [4] -27.5% | [5] -8.6% | [6] -12.6%

Cc1ccc(S(=O)(=O)NC(Cc2ccc(O)cc2)C(=O)O)cc1 (configuration not stated)
inactive: [1] 1.5% | [2] -8.4% | [3] 5.25% | [4] -57.2% | [5] 12.6% | [6] 35.5%

O=C(Nc1cccc(O)c1)OC1CCCCC1
inactive: [1] 25.8% | [2] 6.05% | [3] 25.2% | [4] -18.1% | [5] 34% | [6] 24.4%

O=C1COc2cccnc2N1
inactive: [1] 12.7% | [2] -2.05% | [3] 19.5% | [4] 2.2% | [5] 14.7% | [6] 14.7%

COC(=O)C1OC2(CCCC3CC32)O[C@H]1C(=O)OC (some centres not stated)
inactive: [1] -8.35% | [2] -10.2% | [3] -20.6% | [4] -13.2% | [5] -13.8% | [6] 6.35%

CN(C)c1nc(N(C)C)nc(N(C)C=O)n1
inactive: [1] -4.9% | [2] -21.9% | [3] -30.7% | [4] -2.85% | [5] -27.6% | [6] -5.55%

CCCCNC(=O)/N=C/c1c(O)c2ccccc2oc1=O
inactive: [1] 7.9% | [2] -10.1% | [3] -13.4% | [4] -1.5% | [5] -42.5% | [6] -16.6%

CCOC(=O)c1cc(=O)[nH]c2ccc(OC)cc12
inactive: [1] 17.2% | [2] 22.2% | [3] 2.25% | [4] 35.6% | [5] 11.6% | [6] 7.05%

CC1=NN(C(=O)c2ccccc2O)C(=O)/C1=C/c1cccc([N+](=O)[O-])c1
inactive: [1] 47.8% | [2] 26.9% | [3] 37.1% | [4] 28.1% | [5] 61.1% | [6] 33.8%

CC1=CC(=O)CCC1c1ccccc1 (configuration not stated)
inactive: [1] -52.6% | [2] -4.75% | [3] -19.8% | [4] 0.8% | [5] -10.4% | [6] -5.95%

O=C(NC1CCCCC1)OCc1c(COC(=O)NC2CCCCC2)c2cccn2c2c1cnn2-c1ccccc1
inactive: [1] 3.7% | [2] 3.4% | [3] -27.6% | [4] 3.1% | [5] -2.95% | [6] 19.1%

OCCNCc1cccc(-c2ccccc2)c1O
inactive: [1] 24.6% | [2] 3% | [3] 15.9% | [4] -18.8% | [5] 8.2% | [6] 16.9%

O=C(CCC(=O)C1Cc2ccccc2C1=O)Nc1cccc(C(F)(F)F)c1 (configuration not stated)
inactive: [1] -38.8% | [2] -42% | [3] -18.8% | [4] -1.5% | [5] -22.9% | [6] -30.7%

CCCCOC(=O)c1ccccc1
inactive: [1] -7% | [2] 13.7% | [3] -10.2% | [4] -2.8% | [5] -1.4% | [6] 18.1%

CCC1(C)NC(=O)OC1=O (configuration not stated)
inactive: [1] 2.25% | [2] -5.7% | [3] -27.6% | [4] 7.75% | [5] 20.5% | [6] 4.65%

NCOC(=O)Cc1ccc(Br)cc1
inactive: [1] 14.8% | [2] 6.65% | [3] -0.35% | [4] -2.55% | [5] 4.15% | [6] 18.6%

COCCN(C)C(c1ccccc1)C(O)c1ccccc1 (configuration not stated)
inactive: [1] 4.8% | [2] -12.9% | [3] 4.3% | [4] -37% | [5] 4.95% | [6] 4.1%

CC(C)N(C(=O)/C=C/C(=O)N(C(C)C)C(C)C)C(C)C
inactive: [1] 3.7% | [2] 27.1% | [3] -1.7% | [4] -2.05% | [5] 18.8% | [6] -9.6%

O=C1NC(=O)C(c2ccsc2)(c2cccs2)N1 (configuration not stated)
inactive: [1] 20.9% | [2] -9.3% | [3] 1% | [4] 14.3% | [5] 5.05% | [6] -1.65%

Cc1nc(N)nc(-c2ccccc2)c1N=Nc1ccccc1Br
inactive: [1] 5.55% | [2] 0.15% | [3] 4.4% | [4] -6.95% | [5] -0.85% | [6] 11.8%

O=C(/C(=C\C(=O)c1cccs1)c1ccsc1)c1ccc(Br)cc1
inactive: [1] 1.2% | [2] -32% | [3] 11.2% | [4] -25.9% | [5] 14.5% | [6] -17.3%

C=CCOC(=O)C(O)C=C (configuration not stated)
inactive: [1] 7.9% | [2] -12.3% | [3] 2.3% | [4] 16.4% | [5] -1.6% | [6] 11.6%

OCC1CC1c1ccccc1 (configuration not stated)
inactive: [1] -4.75% | [2] -0.65% | [3] -6.4% | [4] 10.5% | [5] 10.7% | [6] 5.55%

CC(O)c1ccccc1Br (configuration not stated)
inactive: [1] -9.65% | [2] -15.1% | [3] -16.2% | [4] -13.4% | [5] -36.5% | [6] -21%

O=C(O)c1c(Cl)c(Cl)c(Cl)c(Cl)c1C(=O)Nc1cccc(C(F)(F)F)c1
inactive: [1] -9.55% | [2] 10.2% | [3] -8.8% | [4] -7.35% | [5] -1.7% | [6] -14.7%

CCOC(=O)N1N(C(=O)c2ccccc2)C(=O)CC1(C)C
inactive: [1] -3.15% | [2] 8.2% | [3] 1.5% | [4] -16.1% | [5] -6.8% | [6] -24.2%

CC(C)(C)C(=O)Oc1ccc[nH]c1=O
inactive: [1] 23.4% | [2] -13.9% | [3] 2.35% | [4] -27.6% | [5] -13.7% | [6] -2.1%

O=S(=O)(O)c1ccc[n+]([O-])c1
inactive: [1] 5.7% | [2] 15.4% | [3] -0.05% | [4] 39.5% | [5] 9.1% | [6] -8.2%

CN(C=O)c1cccc(C(=O)O)c1
inactive: [1] 4.05% | [2] -1.2% | [3] -3.95% | [4] -29.5% | [5] -2.35% | [6] 7.45%

CN1/C(=C\N=O)C(C)(C)N(O)C1(C)C
inactive: [1] 16.6% | [2] -13.9% | [3] 2.55% | [4] 17.2% | [5] 5.85% | [6] -85.7%

Nc1nnc(-c2ccccc2)nn1
inactive: [1] 4.05% | [2] 4% | [3] 12.1% | [4] -1.15% | [5] 6.55% | [6] 9.25%

CS(=O)(=O)CC(O)c1ccccc1 (configuration not stated)
inactive: [1] 4.8% | [2] -3.2% | [3] 2.95% | [4] -12.7% | [5] 6.65% | [6] -21.4%

CN(C)C(=O)C1CCC(=O)N1 (configuration not stated)
inactive: [1] 3.1% | [2] 10.6% | [3] 6.6% | [4] -4.95% | [5] 10.6% | [6] -0.3%

CSc1nc(C)cc(=O)n1C1OC(COC(C)=O)C(OC(C)=O)C(OC(C)=O)C1OC(C)=O (configuration not stated)
inactive: [1] 20.6% | [2] -13.6% | [3] -7.35% | [4] 16.6% | [5] -30.6% | [6] 32.5%

CCOC(Cn1ccccc1=N)OCC
inactive: [1] 12.8% | [2] -11.7% | [3] -12.6% | [4] -40% | [5] -7.3% | [6] 4.15%

O=S1(=O)CC(N2CCOCC2)C2=C(O1)c1sc(-c3ccccc3)nc1CC2 (configuration not stated)
inactive: [1] -16.8% | [2] -7.45% | [3] 14.8% | [4] 14.3% | [5] -4.55% | [6] -3.95%

COC(OC)c1cc(C(=O)O)c2ccccc2n1
inactive: [1] -9.45% | [2] -31.2% | [3] -9.85% | [4] -4.6% | [5] -22.2% | [6] -6.6%

CCOC(=O)/C=C(\CC(=O)OCC)Nc1ccc(OC)cc1
inactive: [1] 6.8% | [2] -21.1% | [3] 4.1% | [4] -13.2% | [5] -2.3% | [6] -15.9%

S=C1N=C(Cl)C2(NN1)c1ccccc1-c1ccccc12
inactive: [1] 17.9% | [2] -16.1% | [3] -1.15% | [4] -14.5% | [5] -11.7% | [6] 32%

O=C(O)/C=C/c1ccncc1
inactive: [1] -1.7% | [2] -6.35% | [3] -7.15% | [4] 3.75% | [5] -0.3% | [6] 5.1%

CCOC(=O)c1ccc(NCc2nc3c([nH]2)c(=O)n(C)c(=O)n3C)cc1
inactive: [1] -0.95% | [2] -1.45% | [3] -1.35% | [4] -54.1% | [5] -14.2% | [6] 1.65%

[O-][n+]1ccccc1Cl
inactive: [1] 8.05% | [2] 9.9% | [3] 10.2% | [4] -14.4% | [5] 6.85% | [6] 16.4%
